# According to the supplement of paper PMC4466140:
# Target: AgAbp1
# Experiment: SPOT peptide array binding signal intensity (averaged, normalized) (arbitrary units (background-subtracted, floor 0; scale differs between SH3 domains)); higher = stronger binding of the SH3 domain to the peptide
# How it was run: (§1)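 To measure binding, SH3 domains from four yeast species were fused to GST, expressed in E. coli BL21(DE3) and purified on glutathione Sepharose. Each domain was incubated at 10 μg/ml overnight at 4°C on cellulose membranes with synthetic 15-mer peptides whose cysteines were replaced by serines. Anti-GST antibody, an HRP anti-mouse secondary and luminol were used for detection, and images were quantified with Genespotter. Reported binding signal is normalized, background-subtracted spot intensity averaged over replicates, in arbitrary units that differ between domains.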
row,Binder,SPOT peptide array binding signal intensity
1,IAPIPMPKPNPTHIS,≤ 0

# Target: AgBbc1
# Experiment: as above
# How it was run: as §1
row,Binder,SPOT peptide array binding signal intensity
1,IAPIPMPKPNPTHIS,≤ 0

# Target: AgBem1-D1
# Experiment: as above
# How it was run: as §1
row,Binder,SPOT peptide array binding signal intensity
1,IAPIPMPKPNPTHIS,7

# Target: AgBzz1-D1
# Experiment: as above
# How it was run: as §1
row,Binder,SPOT peptide array binding signal intensity
1,IAPIPMPKPNPTHIS,≤ 0

# Target: AgBzz1-D2
# Experiment: as above
# How it was run: as §1
row,Binder,SPOT peptide array binding signal intensity
1,IAPIPMPKPNPTHIS,4

# Target: AgCyk3
# Experiment: as above
# How it was run: as §1
row,Binder,SPOT peptide array binding signal intensity
1,IAPIPMPKPNPTHIS,≤ 0

# Target: AgFus1
# Experiment: as above
# How it was run: as §1
row,Binder,SPOT peptide array binding signal intensity
1,IAPIPMPKPNPTHIS,44.5

# Target: AgHof1
# Experiment: as above
# How it was run: as §1
row,Binder,SPOT peptide array binding signal intensity
1,IAPIPMPKPNPTHIS,≤ 0

# Target: AgHse1
# Experiment: as above
# How it was run: as §1
row,Binder,SPOT peptide array binding signal intensity
1,IAPIPMPKPNPTHIS,12

# Target: AgLsb1
# Experiment: as above
# How it was run: as §1
row,Binder,SPOT peptide array binding signal intensity
1,IAPIPMPKPNPTHIS,≤ 0

# Target: AgLsb4
# Experiment: as above
# How it was run: as §1
row,Binder,SPOT peptide array binding signal intensity
1,IAPIPMPKPNPTHIS,≤ 0

# Target: AgMyo5
# Experiment: as above
# How it was run: as §1
row,Binder,SPOT peptide array binding signal intensity
1,IAPIPMPKPNPTHIS,≤ 0

# Target: AgNbp2
# Experiment: as above
# How it was run: as §1
row,Binder,SPOT peptide array binding signal intensity
1,IAPIPMPKPNPTHIS,61.5

# Target: AgRvs167
# Experiment: as above
# How it was run: as §1
row,Binder,SPOT peptide array binding signal intensity
1,IAPIPMPKPNPTHIS,0.333

# Target: AgSho1
# Experiment: as above
# How it was run: as §1
row,Binder,SPOT peptide array binding signal intensity
1,IAPIPMPKPNPTHIS,32

# Target: AgSla1-D1-D2
# Experiment: as above
# How it was run: as §1
row,Binder,SPOT peptide array binding signal intensity
1,IAPIPMPKPNPTHIS,≤ 0

# Target: AgSla1-D3
# Experiment: as above
# How it was run: as §1
row,Binder,SPOT peptide array binding signal intensity
1,IAPIPMPKPNPTHIS,4.5

# Target: CaAbp1-D1
# Experiment: as above
# How it was run: as §1
row,Binder,SPOT peptide array binding signal intensity
1,IAPIPMPKPNPTHIS,≤ 0

# Target: CaAbp1-D2
# Experiment: as above
# How it was run: as §1
row,Binder,SPOT peptide array binding signal intensity
1,IAPIPMPKPNPTHIS,28.5

# Target: CaBbc1
# Experiment: as above
# How it was run: as §1
row,Binder,SPOT peptide array binding signal intensity
1,IAPIPMPKPNPTHIS,≤ 0

# Target: CaBem1-D1
# Experiment: as above
# How it was run: as §1
row,Binder,SPOT peptide array binding signal intensity
1,IAPIPMPKPNPTHIS,48.5

# Target: CaBzz1-D1
# Experiment: as above
# How it was run: as §1
row,Binder,SPOT peptide array binding signal intensity
1,IAPIPMPKPNPTHIS,≤ 0

# Target: CaBzz1-D2
# Experiment: as above
# How it was run: as §1
row,Binder,SPOT peptide array binding signal intensity
1,IAPIPMPKPNPTHIS,9.75

# Target: CaCyk3
# Experiment: as above
# How it was run: as §1
row,Binder,SPOT peptide array binding signal intensity
1,IAPIPMPKPNPTHIS,≤ 0

# Target: CaFus1
# Experiment: as above
# How it was run: as §1
row,Binder,SPOT peptide array binding signal intensity
1,IAPIPMPKPNPTHIS,170

# Target: CaHof1
# Experiment: as above
# How it was run: as §1
row,Binder,SPOT peptide array binding signal intensity
1,IAPIPMPKPNPTHIS,0.5

# Target: CaHse1
# Experiment: as above
# How it was run: as §1
row,Binder,SPOT peptide array binding signal intensity
1,IAPIPMPKPNPTHIS,33.8

# Target: CaLsb1
# Experiment: as above
# How it was run: as §1
row,Binder,SPOT peptide array binding signal intensity
1,IAPIPMPKPNPTHIS,≤ 0

# Target: CaLsb4
# Experiment: as above
# How it was run: as §1
row,Binder,SPOT peptide array binding signal intensity
1,IAPIPMPKPNPTHIS,51

# Target: CaMyo5
# Experiment: as above
# How it was run: as §1
row,Binder,SPOT peptide array binding signal intensity
1,IAPIPMPKPNPTHIS,3

# Target: CaNbp2
# Experiment: as above
# How it was run: as §1
row,Binder,SPOT peptide array binding signal intensity
1,IAPIPMPKPNPTHIS,430

# Target: CaRvs167
# Experiment: as above
# How it was run: as §1
row,Binder,SPOT peptide array binding signal intensity
1,IAPIPMPKPNPTHIS,≤ 0

# Target: CaRvs167-3
# Experiment: as above
# How it was run: as §1
row,Binder,SPOT peptide array binding signal intensity
1,IAPIPMPKPNPTHIS,≤ 0

# Target: CaSho1
# Experiment: as above
# How it was run: as §1
row,Binder,SPOT peptide array binding signal intensity
1,IAPIPMPKPNPTHIS,305

# Target: CaSla1-D1-D2
# Experiment: as above
# How it was run: as §1
row,Binder,SPOT peptide array binding signal intensity
1,IAPIPMPKPNPTHIS,58.5

# Target: CaSla1-D3
# Experiment: as above
# How it was run: as §1
row,Binder,SPOT peptide array binding signal intensity
1,IAPIPMPKPNPTHIS,52.5

# Target: ScAbp1
# Experiment: as above
# How it was run: as §1
row,Binder,SPOT peptide array binding signal intensity
1,IAPIPMPKPNPTHIS,≤ 0

# Target: ScBbc1
# Experiment: as above
# How it was run: as §1
row,Binder,SPOT peptide array binding signal intensity
1,IAPIPMPKPNPTHIS,≤ 0

# Target: ScBem1-D1
# Experiment: as above
# How it was run: as §1
row,Binder,SPOT peptide array binding signal intensity
1,IAPIPMPKPNPTHIS,≤ 0

# Target: ScBzz1-D1
# Experiment: as above
# How it was run: as §1
row,Binder,SPOT peptide array binding signal intensity
1,IAPIPMPKPNPTHIS,≤ 0

# Target: ScBzz1-D2
# Experiment: as above
# How it was run: as §1
row,Binder,SPOT peptide array binding signal intensity
1,IAPIPMPKPNPTHIS,≤ 0

# Target: ScCyk3
# Experiment: as above
# How it was run: as §1
row,Binder,SPOT peptide array binding signal intensity
1,IAPIPMPKPNPTHIS,≤ 0

# Target: ScFus1
# Experiment: as above
# How it was run: as §1
row,Binder,SPOT peptide array binding signal intensity
1,IAPIPMPKPNPTHIS,56

# Target: ScHof1
# Experiment: as above
# How it was run: as §1
row,Binder,SPOT peptide array binding signal intensity
1,IAPIPMPKPNPTHIS,≤ 0

# Target: ScHse1
# Experiment: as above
# How it was run: as §1
row,Binder,SPOT peptide array binding signal intensity
1,IAPIPMPKPNPTHIS,≤ 0

# Target: ScLsb1
# Experiment: as above
# How it was run: as §1
row,Binder,SPOT peptide array binding signal intensity
1,IAPIPMPKPNPTHIS,≤ 0

# Target: ScLsb2
# Experiment: as above
# How it was run: as §1
row,Binder,SPOT peptide array binding signal intensity
1,IAPIPMPKPNPTHIS,≤ 0

# Target: ScLsb3
# Experiment: as above
# How it was run: as §1
row,Binder,SPOT peptide array binding signal intensity
1,IAPIPMPKPNPTHIS,≤ 0

# Target: ScLsb4
# Experiment: as above
# How it was run: as §1
row,Binder,SPOT peptide array binding signal intensity
1,IAPIPMPKPNPTHIS,≤ 0

# Target: ScMyo3
# Experiment: as above
# How it was run: as §1
row,Binder,SPOT peptide array binding signal intensity
1,IAPIPMPKPNPTHIS,≤ 0

# Target: ScMyo5
# Experiment: as above
# How it was run: as §1
row,Binder,SPOT peptide array binding signal intensity
1,IAPIPMPKPNPTHIS,≤ 0

# Target: ScNbp2
# Experiment: as above
# How it was run: as §1
row,Binder,SPOT peptide array binding signal intensity
1,IAPIPMPKPNPTHIS,158

# Target: ScPex13
# Experiment: as above
# How it was run: as §1
row,Binder,SPOT peptide array binding signal intensity
1,IAPIPMPKPNPTHIS,22.2

# Target: ScRvs167
# Experiment: as above
# How it was run: as §1
row,Binder,SPOT peptide array binding signal intensity
1,IAPIPMPKPNPTHIS,0.333

# Target: ScSho1
# Experiment: as above
# How it was run: as §1
row,Binder,SPOT peptide array binding signal intensity
1,IAPIPMPKPNPTHIS,158

# Target: ScSla1-D1-D2
# Experiment: as above
# How it was run: as §1
row,Binder,SPOT peptide array binding signal intensity
1,IAPIPMPKPNPTHIS,0.5

# Target: ScSla1-D3
# Experiment: as above
# How it was run: as §1
row,Binder,SPOT peptide array binding signal intensity
1,IAPIPMPKPNPTHIS,81.5

# Target: SpAbp1-D1
# Experiment: as above
# How it was run: as §1
row,Binder,SPOT peptide array binding signal intensity
1,IAPIPMPKPNPTHIS,8.5

# Target: SpBbc1
# Experiment: as above
# How it was run: as §1
row,Binder,SPOT peptide array binding signal intensity
1,IAPIPMPKPNPTHIS,≤ 0

# Target: SpBzz1-D1
# Experiment: as above
# How it was run: as §1
row,Binder,SPOT peptide array binding signal intensity
1,IAPIPMPKPNPTHIS,37.5

# Target: SpBzz1-D2
# Experiment: as above
# How it was run: as §1
row,Binder,SPOT peptide array binding signal intensity
1,IAPIPMPKPNPTHIS,0.5

# Target: SpCyk3
# Experiment: as above
# How it was run: as §1
row,Binder,SPOT peptide array binding signal intensity
1,IAPIPMPKPNPTHIS,≤ 0

# Target: SpHof1
# Experiment: as above
# How it was run: as §1
row,Binder,SPOT peptide array binding signal intensity
1,IAPIPMPKPNPTHIS,≤ 0

# Target: SpHof1-2
# Experiment: as above
# How it was run: as §1
row,Binder,SPOT peptide array binding signal intensity
1,IAPIPMPKPNPTHIS,7

# Target: SpHof1-3
# Experiment: as above
# How it was run: as §1
row,Binder,SPOT peptide array binding signal intensity
1,IAPIPMPKPNPTHIS,≤ 0

# Target: SpHse1
# Experiment: as above
# How it was run: as §1
row,Binder,SPOT peptide array binding signal intensity
1,IAPIPMPKPNPTHIS,217

# Target: SpLsb1
# Experiment: as above
# How it was run: as §1
row,Binder,SPOT peptide array binding signal intensity
1,IAPIPMPKPNPTHIS,≤ 0

# Target: SpLsb4
# Experiment: as above
# How it was run: as §1
row,Binder,SPOT peptide array binding signal intensity
1,IAPIPMPKPNPTHIS,92.5

# Target: SpMyo1
# Experiment: as above
# How it was run: as §1
row,Binder,SPOT peptide array binding signal intensity
1,IAPIPMPKPNPTHIS,0.5

# Target: SpNbp2
# Experiment: as above
# How it was run: as §1
row,Binder,SPOT peptide array binding signal intensity
1,IAPIPMPKPNPTHIS,29

# Target: SpPex13
# Experiment: as above
# How it was run: as §1
row,Binder,SPOT peptide array binding signal intensity
1,IAPIPMPKPNPTHIS,2

# Target: SpRvs167
# Experiment: as above
# How it was run: as §1
row,Binder,SPOT peptide array binding signal intensity
1,IAPIPMPKPNPTHIS,≤ 0

# Target: SpSla1-D1-D2
# Experiment: as above
# How it was run: as §1
row,Binder,SPOT peptide array binding signal intensity
1,IAPIPMPKPNPTHIS,≤ 0

# Target: SpSla1-D3
# Experiment: as above
# How it was run: as §1
row,Binder,SPOT peptide array binding signal intensity
1,IAPIPMPKPNPTHIS,32
